Hits are enriched below; roughly 2.3% of the tested compounds scored in any of these assays.
GLD-1 RNA inh: GLD-1/TGE RNA complex disruptors, primary screen, biochemical, fluorescence polarization; Female germline-specific tumor suppressor gld-1 (Caenorhabditis elegans), Q17339; purified GLD-1 + fluorescein TGE RNA; inhibition, % at 5.96 µM; 320,000 tested, 0.44% active; AID 2280, 2010;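 active = percent inhibition above a per-plate cutoff, the plate mean of test compounds plus 3 SD, cut at about 30% in these data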
BCLXL inh: inhibitors of human Bcl-xL, primary screen, biochemical, fluorescence polarization, HTS. inhibition, % at 10.9 µM. 320,000 tested, 0.7% active. Bcl-2-like protein 1 (Homo sapiens), Q07817. GST-Bcl-xL / FITC-Bim BH3 peptide fluorescence polarization;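 active = inhibition above the mean of all tested compounds plus 3 SD, cutoff set per campaign, cut at about 30% in these data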;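 also: inhibitors lower millipolarization by displacing the labeled peptide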
Target sequence (Q07817 whole entry, looked up): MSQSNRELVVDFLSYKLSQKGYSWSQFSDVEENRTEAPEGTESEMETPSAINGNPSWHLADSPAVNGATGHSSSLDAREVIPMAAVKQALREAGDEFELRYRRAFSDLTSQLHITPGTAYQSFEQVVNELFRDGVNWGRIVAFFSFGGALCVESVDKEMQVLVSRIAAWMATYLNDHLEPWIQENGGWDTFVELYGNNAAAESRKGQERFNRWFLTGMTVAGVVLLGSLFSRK
Mcl1-Noxa inh: Mcl-1/Noxa binding inhibitors, primary screen, biochemical, TR-FRET, 1536-well. Induced myeloid leukemia cell differentiation protein Mcl-1 (Homo sapiens), Q07820. TR-FRET Mcl-1/Noxa peptide binding, 2 h. inhibition, % at 21.7 µM. 220,000 tested, 1.5% active. AID 1022, 2008;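 active = compounds that cut the protein-peptide binding signal by more than 50% relative to plate controls in a single-dose test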;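 also: His-tagged Mcl-1 with rhodamine Noxa BH3 peptide and terbium anti-His antibody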
Target sequence (Q07820 whole entry, looked up): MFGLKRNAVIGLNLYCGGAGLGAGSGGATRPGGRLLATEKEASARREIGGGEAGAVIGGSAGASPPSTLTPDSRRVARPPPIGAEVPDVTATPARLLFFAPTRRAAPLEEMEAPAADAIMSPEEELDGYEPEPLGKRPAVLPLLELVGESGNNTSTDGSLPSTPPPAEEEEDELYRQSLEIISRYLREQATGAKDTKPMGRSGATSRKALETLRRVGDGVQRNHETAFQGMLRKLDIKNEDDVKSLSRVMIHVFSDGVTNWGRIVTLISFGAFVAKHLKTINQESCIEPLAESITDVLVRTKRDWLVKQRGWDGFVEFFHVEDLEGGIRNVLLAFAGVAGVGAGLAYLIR
Mcl1 Bid PPI: Mcl-1/Bid binding inhibitors, primary screen, biochemical, TR-FRET, 1536-well | TR-FRET Mcl-1/Bid-Dy647 peptide binding | inhibition, % at 21.7 µM | 220,000 tested, 0.97% active;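 active = compounds that cut the binding signal by more than half at the single screening dose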;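 also: His-tagged Mcl-1 with europium anti-His antibody binding Bid BH3 peptide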
Mcl-1 Bim block: inhibitors of Bim peptide binding to Mcl-1, primary screen, biochemical, bead-based flow cytometry, multiplex; inhibition, % at 10 µM; Bim peptide-Mcl-1 binding; AID 1009, 2008; 190,000 tested, 0.1% active; in the data active = inhibition above about 40%
MCL1-BIM inh: inhibitors of MCL1 binding to BIM-BH3, primary screen, biochemical, fluorescence polarization. Induced myeloid leukemia cell differentiation protein Mcl-1 (Homo sapiens), Q07820. GST-MCL1 / FITC-Bim-BH3 fluorescence polarization. inhibition, % at 10.9 µM. 320,000 tested, 0.68% active;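 active = inhibition above the mean inhibition of all tested compounds plus 3 SD, set per campaign, cut at about 40% in these data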;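 also: higher means more loss of mP so more displacement of Bim peptide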
Of the large screens only hits and unclear results are named; the others gave an inactive call.

O=C(c1ccccc1)c1ccc2nc(N3CCN(C(=O)c4ccco4)CC3)c3nncn3c2c1	Mcl1-Noxa inh 56
CC(=O)N1CC2(NC(=O)c3ccccc3N2)c2ccccc21 (stereo not drawn)	none
O=C(Nc1ccc2c(c1)OCCO2)NC1(C(F)(F)F)Oc2ccccc2O1	Mcl1 Bid PPI 69
S=c1[nH]nc(-c2ccco2)n1/N=C/c1cccc(Cl)c1Cl	Mcl1-Noxa inh 72
Cc1nn(-c2c(Cl)cc(Cl)cc2Cl)c(=O)c2ccccc12	none
COc1cc(/C=C2\SC(c3ccc(C)cc3)=NC2=O)cc(OC)c1O	Mcl1-Noxa inh 51
NC(=S)Nc1ccc(Cl)cc1Cl	none (no result: Mcl-1 Bim block)
CCC(C)(C)c1ccc(OCC(=O)Nc2ccncc2)cc1	BCLXL inh 69.1 (no result: Mcl1-Noxa inh, Mcl1 Bid PPI, Mcl-1 Bim block)
Cc1ccc(S(=O)(=O)CCC(=O)OCc2ccc(Cl)c(Cl)c2)cc1	Mcl1 Bid PPI 55.2
Cc1ccc(-n2nc(C)c(C(=O)N3CCN(C(=O)c4ccco4)CC3)c2-n2cccc2)cc1	none (no result: Mcl1-Noxa inh, Mcl1 Bid PPI, Mcl-1 Bim block)
COc1ccc(CCN2C(=O)CC(NC34CC5CC(CC(C5)C3)C4)C2=O)cc1OC (stereo not drawn)	none
Clc1ccc2c(N/N=C/c3cccnc3)ccnc2c1	none
O=[N+]([O-])c1ccccc1N/N=C\c1ccccc1Cl	none
CCN(CC)c1ccc(/C=C(/C#N)c2nc3ccc(C)cc3[nH]2)c(OC(C)C)c1	BCLXL inh 41.6 (no result: Mcl1-Noxa inh)
Cc1ccc(NC(=O)/C(=C\c2ccc([N+](=O)[O-])cc2)NC(=O)c2ccccc2)cc1	none
N#CC1=C(N)OC2=C(CC/C2=C\c2ccccc2)C1c1ccccc1 (stereo not drawn)	GLD-1 RNA inh 41
O=C(N/N=C/c1cccc([N+](=O)[O-])c1)c1ccc(Br)cc1	none
Cc1ccc(C2CC(=O)N3CN(c4ccc(Br)cc4)CSC3=C2C#N)o1 (stereo not drawn)	none
COc1ccc(CN2CCCC(C(=O)N3CCCCC3)C2)cc1OC (stereo not drawn)	none (no result: Mcl1-Noxa inh, Mcl1 Bid PPI, Mcl-1 Bim block)
O=C(O)C(c1ccccc1)N1C(=O)c2ccccc2C1=O (stereo not drawn)	none (no result: Mcl1-Noxa inh, Mcl1 Bid PPI, Mcl-1 Bim block)
COc1ccc(N2CCN(Cc3nc(-c4ccc(Cl)cc4Cl)no3)CC2)cc1	Mcl1-Noxa inh 56
O=c1c2ccccc2cnn1CCOc1cccc(Br)c1	none (no result: Mcl1-Noxa inh, Mcl1 Bid PPI, Mcl-1 Bim block)
COc1ccc(NC(=O)CCNS(=O)(=O)c2cccc3nonc23)c(OC)c1	none (no result: Mcl1-Noxa inh, Mcl1 Bid PPI, Mcl-1 Bim block)
Nc1nnc(CC(=O)N/N=C/c2ccc(-c3ccc(Cl)cc3Cl)o2)s1	Mcl1-Noxa inh 51 (no result: Mcl-1 Bim block)
O=C(NNC(=S)Nc1ccc(F)cc1)C1[C@H]2CCCC[C@@H]12 (stereo partly drawn)	none (no result: Mcl-1 Bim block)
NNc1nc(C(F)(F)F)nc2ccccc12	none
O=[N+]([O-])c1cc(Br)c(O)c(C=Nc2ccc(N3CCOCC3)cc2)c1	none
Nc1nc(=S)c2ncn([C@@H]3O[C@H](CO)[C@@H](O)[C@H]3O)c2[nH]1	none (no result: Mcl1-Noxa inh, Mcl1 Bid PPI, Mcl-1 Bim block)
O=C(CCN1N=C(c2ccccc2)CCC1=O)NCC1CCCO1 (stereo not drawn)	none (no result: Mcl1-Noxa inh, Mcl1 Bid PPI, Mcl-1 Bim block)
Cc1cc(C)cc(NC(=O)Oc2ccccc2N2CCCCC2)c1	Mcl1-Noxa inh 51 (no result: Mcl-1 Bim block)
Oc1ccc(C=Nc2cccc3ncccc23)c(O)c1	GLD-1 RNA inh 55
COc1cc2c(cc1OC)C(c1ccccc1)CC2=O (stereo not drawn)	none (no result: Mcl-1 Bim block)
CC(=O)N1CCc2cc(S(=O)(=O)NCC(=O)NCc3ccc(Cl)cc3)ccc21	none (no result: Mcl1-Noxa inh, Mcl1 Bid PPI, Mcl-1 Bim block)
COc1ccc(/C=C/C(=O)Nc2ccncc2)cc1OC	none
Cc1ccc(/C=C2\SC(=S)N(C3CCS(=O)(=O)C3)C2=O)o1 (stereo not drawn)	none
COc1ccc(S(=O)(=O)Nc2cc(Sc3ncn[nH]3)c(O)c3ccccc23)cc1	Mcl1-Noxa inh 91 (no result: GLD-1 RNA inh, BCLXL inh, MCL1-BIM inh)
O=[N+]([O-])c1ccc(Sc2cccc[n+]2[O-])c2nonc12	Mcl1-Noxa inh 62 (no result: GLD-1 RNA inh, BCLXL inh, Mcl-1 Bim block, MCL1-BIM inh)
COC(=O)CNc1ccc2c(c1)OCO2	BCLXL inh 31
CC1=C(C(=O)OCc2ccccc2)C(/C=C/c2ccccc2)NC(=S)N1 (stereo not drawn)	Mcl1 Bid PPI 54
O=C1c2cccc3cccc(c23)C(=O)N1/N=C/c1ccc(O)cc1O	Mcl1-Noxa inh 60
COc1cc(OC)c2c(c1O)OC(c1ccccc1)CC2=O (stereo not drawn)	Mcl1-Noxa inh 54
Cc1cccc(NCc2nc3ccccc3n2C)c1	none
Cn1c(N)c(C(=O)COC(=O)c2ccc(Cl)c(S(=O)(=O)N3CCCC3)c2)c(=O)n(C)c1=O	none (no result: Mcl-1 Bim block)
COc1ccc(CNS(=O)(=O)c2ccc3c(c2)N(C(C)=O)CC(C)S3)cc1 (stereo not drawn)	none (no result: Mcl1-Noxa inh, Mcl1 Bid PPI, Mcl-1 Bim block)
CCOC(=O)/C(C#N)=C/c1cccc(F)c1	none
O=C1C(Cl)=C(N2CCCCC2)C(=O)C(Cl)=C1c1cnc(N2CCCCC2)s1	Mcl1-Noxa inh 109, Mcl1 Bid PPI 65, Mcl-1 Bim block 62 (no result: GLD-1 RNA inh, BCLXL inh, MCL1-BIM inh)
O=C(COC(=O)c1cnccn1)Nc1ccc2c(c1)OCO2	Mcl1-Noxa inh 62
COc1ccc(/C=C/C(=O)c2ccc(NC3=NCCCS3)cc2)cc1OC	Mcl1-Noxa inh 51
O=C(Cn1c(=O)n(-c2ccccc2)c(=O)c2sccc21)N1CCCC1	Mcl1-Noxa inh 105
CC(=O)c1cccc(S(=O)(=O)N2CCn3cccc3C2C)c1 (stereo not drawn)	BCLXL inh 33, MCL1-BIM inh 40 (no result: Mcl1-Noxa inh, Mcl1 Bid PPI, Mcl-1 Bim block)
CN(c1ccc(OCC(=O)OCC(=O)Nc2ccccc2)cc1)S(=O)(=O)c1cccs1	none
Cc1cccc(OCCCC(=O)Nc2ccc(Br)cc2)c1	none
CCOC(=O)N1CCN(Cc2cn3ccccc3n2)CC1	Mcl1 Bid PPI 56
Cc1cccc(NC(=O)Cn2nc(-c3cccs3)ccc2=O)c1C	none (no result: Mcl1-Noxa inh, Mcl1 Bid PPI, Mcl-1 Bim block)
Cn1c(C(C#N)C2=C(Cl)C(=O)N(c3ccccc3)C2=O)nc2ccccc21 (stereo not drawn)	GLD-1 RNA inh 45, BCLXL inh 50, MCL1-BIM inh 42 (no result: Mcl1-Noxa inh)
O=C(N/N=C/c1ccncc1)c1cccc(NC(=O)c2ccccc2Cl)c1	Mcl-1 Bim block 42.0
O=C1CC(c2ccccc2F)C2=C(COC2=O)N1 (stereo not drawn)	none
CCCCN(CC)CCNc1c(N2CCN(C(=O)OCC)CC2)c(=O)c1=O	Mcl1-Noxa inh 75

Source: PubChem BioAssay
